High-throughput results deposited in PubChem BioAssay by National Center for Advancing Translational Sciences (NCATS).
IL1B secr inh: inhibitors of inflammasome signaling (IL-1 beta secretion) | THP-1 LPS/ATP IL-1B secretion, AlphaLISA, 16 h; active compounds read low | activity change, % at 57.5 µM | 360,000 tested, 4.7% active | AID 743279; in the data active means activity change below about -50%; inconclusive means mostly about -30% to -49%
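Secreted IL-1B measured by AlphaLISA bead assay after 16 h compound exposure of THP-1 cells; compounds (final up to 57.5 uM) added 1 h before LPS (250 ng/mL) and ATP (1.25 mM) stimulation; lower signal means less secretion.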
TDP1 cell CPT: DT40-hTDP1 cell growth loss with CPT; chicken DT40 Tdp1-/-;hTDP1 cells + 20 nM CPT, ATP luminescence, 48 h; Potency, µM (titrated, usually from 46.2 µM), for the others: top-dose activity change, negative = growth inhibition, usual class: inhibitors; 420,000 tested, 12% active; further: potency means the concentration at half of the fitted maximal effect; nearly all actives have a fitted effect of over 55% in size
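Cell growth measured by CellTiter-Glo luminescence after a minimum 48 h, 37 C compound exposure with 20 nM CPT in Tdp1-knockout DT40 cells stably expressing hTDP1, seeded 400/well; qHTS titration format.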
TDP1 block: blocks human tyrosyl-DNA phosphodiesterase 1 | recombinant TDP1, AlphaScreen DNA substrate cleavage | 350,000 tested, 0.28% active | Potency, µM (series often up to 130 µM), for inactives: at the highest dose activity change, negative = inhibition, most hits filed as inhibitors; further: potency means the concentration at half of the fitted maximal effect; nearly all actives have a fitted effect of over 40% in size
Target sequence (Q9NUW8 whole entry, looked up): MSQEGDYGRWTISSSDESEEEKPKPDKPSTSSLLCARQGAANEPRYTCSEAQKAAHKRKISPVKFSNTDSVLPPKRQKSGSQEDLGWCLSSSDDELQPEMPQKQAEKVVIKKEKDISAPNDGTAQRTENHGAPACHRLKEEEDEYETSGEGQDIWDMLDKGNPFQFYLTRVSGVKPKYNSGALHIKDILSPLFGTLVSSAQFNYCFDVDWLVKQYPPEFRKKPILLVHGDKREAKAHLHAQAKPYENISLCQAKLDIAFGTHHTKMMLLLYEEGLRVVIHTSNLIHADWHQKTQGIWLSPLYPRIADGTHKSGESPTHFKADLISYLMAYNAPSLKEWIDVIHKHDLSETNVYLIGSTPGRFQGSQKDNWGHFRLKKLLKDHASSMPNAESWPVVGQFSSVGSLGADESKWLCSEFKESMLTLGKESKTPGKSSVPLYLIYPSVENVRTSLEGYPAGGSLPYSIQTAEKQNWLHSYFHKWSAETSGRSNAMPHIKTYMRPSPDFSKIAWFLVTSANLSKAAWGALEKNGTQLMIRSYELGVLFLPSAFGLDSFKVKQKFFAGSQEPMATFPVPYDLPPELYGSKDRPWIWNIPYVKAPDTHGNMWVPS
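Steps: enzyme plus compound, 15 min RT; add biotin/phosphotyrosine-FITC oligonucleotide (15 nM final), react 5 min; add donor/acceptor beads (10 ug/ml final), 10 min; read AlphaScreen. Tdp1 at 1 nM final.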
TDP1 cell noCPT: qHTS for Inhibitors of human tyrosyl-DNA phosphodiesterase 1 (TDP1): qHTS in cells in absence of CPT | DT40 Tdp1-/- hTDP1 cells, no CPT, ATP luminescence, 48 h | Potency, µM (titrated, usually from 46.2 µM), inactives show top-dose activity change, negative = growth inhibition, most hits filed as inhibitors | 420,000 tested, 15% active | AID 686978, 2013; further: potency means the concentration at half of the fitted maximal effect; nearly all actives have a fitted effect of over 55% in size
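Cells were dispensed at 400 per well, compounds added by pin tool, plates incubated ≥48 hr at 37 °C, then CellTiter-Glo added for 30 min at room temperature before luminescence reading. Line: DT40 Tdp1-/- complemented with hTDP1; camptothecin omitted.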
Giardia kill: kills Giardia lamblia; Giardia lamblia trophozoite viability; activity change, % at 7.66 µM, hits read low; 340,000 tested, 0.15% active; AID 540267; in the data active means activity change below about -80%; inconclusive means between about -30% and that limit;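 further: parasites exposed to compound for two days anaerobically before the ATP read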
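Viability, read as ATP luminescence: trophozoites at 100 cells/well, compound added, 48 hrs anaerobic at 37 deg C, then 15-30 min room-temperature development before reading.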
ELG1 repair inh: blocks ELG1-dependent DNA repair in HEK293T cells; HEK293T ELG1-luciferase reporter, luminescence, 16 h; DNA damage induced by 5-fluorouridine; Potency, µM (top dose mostly 46.1 µM), for the others: top-dose activity change, negative = inhibition, usual class: inhibitors; 330,000 tested, 2.3% active; further: potency means the concentration at half of the fitted maximal effect; nearly all actives have a fitted effect of over 55% in size
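Quantitative HTS, concentration-response format. 2,000 cells/well co-treated with 5-fluorouridine and compound, 16 hr in 5% CO2 at 37 °C; ONE-Glo luminescence read after 30 min.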
Numbers without * were called inactive; ? = inconclusive; . = not tested or not shown; [ ] = remark or other dose. Compounds with a hit are over-represented: about 19% of the library has one in this group of screens. Unless noted, the call rests on the fitted dose curve; in most records, active means well fitted curve in the direction sought with a large enough effect; inconclusive means small, poorly fitted or top-dose-only effect, or another doubt; inactive means no such curve, though single readings can be large; an effect the other way counts as inactive or inconclusive. On the % scale 0 is the no-effect control and ±100 the full control effect.

SMILES	IL1B secr inh	TDP1 cell CPT	TDP1 block	TDP1 cell noCPT	Giardia kill	ELG1 repair inh
O=C(C(=O)N1CCN(c2ccncc2)CC1)c1cccc(Br)c1	31.6	14.6µM*	.	14.6µM*	.	.
COc1cc2c(cc1OC)CN(C(=O)c1cc(S(=O)(=O)N3CCOCC3)ccc1Cl)CC2	-22.0	?	3.0%	20.6µM*	-15.9	?
CCCCN1C(=O)CN(C2CCCCCC2)C(=O)C1c1ccc(OCC)c(OC)c1 (configuration not stated)	.	?	0.0%	?	.	.
Cc1cc(N/N=C/c2ccccc2)nc(N2CCOCC2)n1	-23.3	1.0%	.	-5.2%	-1.5	0.0%
Cn1ccc2cc(S(=O)(=O)N3CCCC(C(=O)NCc4ccc(F)cc4)C3)ccc21 (configuration not stated)	.	?	-0.6%	?	.	.
Cc1cn([C@H]2C[C@H](O)[C@@H](/C=C/C(=O)NCc3ccco3)O2)c(=O)[nH]c1=O	0.0	12.2%	.	11.6%	.	.
C/C(=N\NC(=O)c1cccc(Cl)c1)c1cccc(NC(=O)C(C)C)c1	-22.5	-15.1%	0.0%	-29.3%	-0.1	-22.4%
O=C(COC(=O)c1ccc(Cl)nc1)NC1CCCc2ccccc21 (configuration not stated)	17.2	-16.6%	-6.6%	-5.9%	5.9	?
COc1ccc(N2C(=O)CS(=O)(=O)C23C(=O)N(Cc2cccc(F)c2)c2ccccc23)cc1OC (configuration not stated)	.	-23.6%	0.0%	?	.	.
O=C(CCNS(=O)(=O)c1ccc(Cl)cc1)N1CCCCCC1	17.6	-8.8%	3.1%	-21.8%	6.4	-1.3%
Nc1ccc(/C=C/C(=O)c2cccs2)cc1	-108.7*	7.8%	0.0%	?	-15.0	?
COc1ccc(-c2cc(C(=O)OC(C)C(=O)c3ccccc3)c3cccc(Cl)c3n2)cc1 (configuration not stated)	.	-7.0%	.	-1.9%	.	.
COC(=O)c1ccccc1NC(=O)N1CCc2c(sc3c2CCCC3)C1c1ccc(F)cc1 (configuration not stated)	.	-27.4%	6.2%	-28.5%	.	.
CC(C)OC(=O)/C(=C/c1ccc2c(c1)c1ccccc1n2C)NC(=O)c1ccccc1	-1.5	?	-1.9%	10.3µM*	10.8	20.6µM*
O=C(CCNS(=O)(=O)c1ccc2c(c1)CCN2C(=O)C1CC1)N1CCN(c2cccc(Cl)c2)CC1	.	5.8µM*	4.4%	9.2µM*	.	.
CCn1c(=O)cc(SCC(=O)N2CCN(c3cc(C)ccc3C)CC2)c2ccccc21	.	16.4µM*	6.9%	?	.	.
CCN1C(=O)c2ccccc2S(=O)c2ccc(C(=O)N3CCN(c4cccc(C)c4)C(C)C3)cc21 (configuration not stated)	.	?	8.1%	16.4µM*	.	.
O=C(C1CCC(CNS(=O)(=O)c2ccc(Br)s2)CC1)N1CCN(c2ccccc2)CC1 (configuration not stated)	.	4.61µM*	0.0%	?	.	.
COc1ccc(Cc2nn3c(-c4cc(OC)c(OC)c(OC)c4)nnc3s2)cc1	-11.9	?	4.6%	?	4.7	?
COC(=O)c1ccc(OCCOc2ccc(C(=O)OC)cc2)cc1	15.3	-16.8%	-5.9%	-16.9%	10.1	-2.1%
Clc1cccc(Cl)c1/C=C/c1nc2ccccc2[nH]1	-25.8	?	4.7%	16.4µM*	?	?
COc1ccc(OC)c2nc(-c3ccc4c(c3)OCO4)ccc12	1.4	-0.8%	.	-30.7%	-16.6	?
CC(C)n1ncc2c(C(=O)N3CCN(c4ccc(F)cc4)CC3)cc(-c3ccccc3)nc21	-57.5*	?	3.4%	?	13.9	?
Fc1ccc(Nc2ccnc(-c3ccoc3)n2)cc1	.	-22.3%	.	-4.1%	.	.
O=C(NCc1ccccc1)c1cc(C2CCCCN2C(=O)c2ccccc2)on1 (configuration not stated)	44.6	18.4µM*	.	13µM*	.	.
SMILES	IL1B secr inh	TDP1 cell CPT	TDP1 block	TDP1 cell noCPT	Giardia kill	ELG1 repair inh
Cn1c(N)c(C(=O)CCl)c(=O)n(Cc2ccccc2)c1=O	-96.9*	2.31µM*	3.9%	5.8µM*	26.1	20.6µM*
O=C(CC(Nc1cccc(Cl)c1Cl)C(=O)O)c1ccccc1 (configuration not stated)	36.8	-22.0%	.	12.4%	19.2	14.2%
CCOC(=O)C1=C(CP(=O)(c2ccccc2)c2ccccc2)NC(=O)NC1c1ccc(OC)cc1 (configuration not stated)	13.3	-15.3%	-2.7%	-14.3%	-22.3	-14.2%
COCOCCn1cc(CN2CCS(=O)(=O)N(Cc3ccc(-c4ccc(OC)c(OC)c4)cc3)C(CC(C)C)C2=O)nn1 (configuration not stated)	-9.7	20.6µM*	.	18.4µM*	.	.
CCN(CC)c1ccc2cc(-c3nc4sc5c(c4c(=O)[nH]3)CCC(C(C)(C)C)C5)c(=O)oc2c1 (configuration not stated)	.	2.6%	1.3%	-6.3%	.	.
O=C(Nc1cc(-c2cccc(Cl)c2)nn1-c1ccccc1)c1ccccc1F	.	16.4µM*	0.0%	?	.	.
CCOc1ccc(C2=C(C=Nc3c(C)n(C)n(-c4ccccc4)c3=O)C(c3ccc(F)cc3)c3ccccc3O2)cc1 (configuration not stated)	-0.4	23.1µM*	1.3%	?	3.7	-4.1%
O=C(NCCc1c[nH]c2ccccc12)Nc1ccccc1C(F)(F)F	.	23.1µM*	5.1%	?	.	.
O=C(O)CCCC(=O)Nc1nc(-c2ccc(F)cc2)cs1	19.6	-3.1%	10.0%	-9.0%	-5.7	2.5%
CCCOc1ccc(C(=O)NC(=S)N2CCN(c3ncc4c(=O)c(C(=O)O)cn(CC)c4n3)CC2)cc1	20.4	23.1µM*	.	?	.	.
N#Cc1c(NCCN)nc(-c2ccco2)c2c1CCCC2	-104.8*	?	3.9%	?	-15.0	?
CCN(C(=O)CSc1ccccn1)C1CCCCC1	0.9	10.3µM*	0.1%	14.6µM*	20.4	15.3%
COc1ccc(OCC(=O)NC(=O)c2ccccc2OC)c([N+](=O)[O-])c1	25.7	-11.9%	-1.1%[0.505 µM]	-18.6%	-0.6	0.3%
O=C(CCl)N1CCN(S(=O)(=O)c2ccc3c(c2)CCC3)CC1	-66.7*	2.31µM*	1.0%	0.651µM*	-19.5	?
O=C1/C(=C/c2ccc(S(=O)(=O)O)cc2S(=O)(=O)O)CCc2ccccc21	19.7	3.5%	.	-1.3%	.	.
COc1ccc(CCNc2nc(C)nc3c2oc2ccccc23)cc1OC	?	3.66µM*	5.9%	4.11µM*	-17.8	10.3µM*
Cc1nc2sccn2c(=O)c1S(=O)(=O)Nc1cccc(Cl)c1C	10.1	?	0.0%[12.3 µM]	?	-4.2	?
Cc1c(C(=O)NCC2(N3CCOCC3)CCCC2)cnn1-c1nccc(-c2ccccc2F)n1	.	4.2%[9.04 µM]	.	-9.4%	.	.
CC(=O)Nc1ccc(C(=O)N2CCCCC2c2cc(C(=O)NCc3ccccc3)no2)cc1 (configuration not stated)	-10.0	-12.1%	.	-10.5%	.	.
